Measurements as given in PubChem BioAssay (NCI).
About 83,000 compounds went through this panel and 20% of them were active in at least one assay; those are over-represented in the sample as a whole.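 Cells were grown in 96-well plates and exposed to the test compound at a single concentration for 48 hours; results are reported as percent growth, with values below 10 considered active.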 Values without a mark were called inactive. Active and inactive are the calls of the source.

What follows are compounds tested on RXF 393 renal (assay: NCI-60 one-dose screen, 48 h (100 = growth as untreated, 0 = no growth, -100 = all killed)). Conditions: 10 µM.

| SMILES | growth |
| --- | --- |
| O=C(Nc1ccc(I)cc1F)c1cc(-c2ccc(F)cc2F)ccc1O | -9.21% (active) |
| COc1cccc(/C=C2\N=C(C)N(CCc3ccc(S(N)(=O)=O)cc3)C2=O)c1 | 121% |
| CC1=C2C(=C[C@@](C)(COCOCCCl)[C@@H]2O)C(=O)[C@](C)(O)C12CC2 | -78.4% (active) |
| Nc1n[nH]c2cccc(C#Cc3cccc(NC(=O)Nc4cc(C(F)(F)F)cc(C(F)(F)F)c4)c3)c12 | -70.9% (active) |
| O=C(N=Nc1c(O)[nH]c2ccc(Br)cc12)c1ccc2nc(-c3ccccc3)[nH]c2c1 | -79.7% (active) |
| COc1cccc(-c2ccc(/C=N/NC(=O)c3[nH]c4ccc(Br)cc4c3-c3ccccc3)o2)c1 | 26.1% |
| COc1cc2c(cc1OC)CN(CCCCOc1cc(O)c3c(=O)cc(-c4ccccc4)oc3c1)CC2 | 29.8% |
| COc1ccc(CCN2C(=O)/C(=C/c3csc(C#N)n3)SC2=S)cc1 | -3.89% (active) |
| N#Cc1c(NC(=O)c2ccc(C(O)(C(F)(F)F)C(F)(F)F)cc2)sc2c1CCC(=O)C2 | -89% (active) |
| Cn1cc(-c2cc(N)n3nc(-c4c[nH]c5ccc(Br)cc45)cc3n2)c2cc(Br)cnc21 | -71.2% (active) |
| COc1ccccc1[C@H]1C(C(=O)c2ccc(Cl)cc2)C2(N[C@@H]1c1ccccc1)C(=O)Nc1ccccc12 (some centres not stated) | -73.8% (active) |
| CC(=O)Nc1ccc(-c2cn(-c3cccc(C(=O)Nc4cc(C(F)(F)F)cc(C(F)(F)F)c4)c3)nn2)cn1 | -69.4% (active) |
| CCCCCCCCCCCCCCCCCCCC(=O)NCCc1c[nH]c2ccc(OC(=O)CCCC(=O)OCCOOCCOOCCOOCCOOCCOOCCOOCCOOCCOOCCOOCCOOCCOOCCOC)cc12 | 91.3% |
| O=C1Nc2ccc(Cl)cc2/C1=C/c1cccc(OCc2ccccn2)c1 | -31.4% (active) |
| CN1CCN(Cc2ccc(C(=O)Nc3cccc(Nc4ccc5cc(O)ccc5n4)c3)cc2C(F)(F)F)CC1 | -87.8% (active) |
| O=C(O)CCCCCCCCCCN1C(=O)/C(=C/c2cnc(-c3ccc(Cl)cc3)s2)SC1=S | 77.4% |
| COc1ccc(NC(=O)Nc2ccc(OCC(=O)N=Nc3c(O)[nH]c4ccc([N+](=O)[O-])cc34)cc2)cc1 | 107% |
| C/C(=C\CC/C=C(\C)CC/C=C(\C)CC[C@@H](O)C(C)(C)O)CC/C=C(\C)CC[C@@H](O)C(C)(C)O | 16.5% |
| CCOC(=O)C1NN(c2ccc(S(N)(=O)=O)cc2)c2nc3nc(-c4cccs4)cc(-c4cccs4)c3c(=O)n21 (configuration not stated) | 51.6% |

| SMILES | growth |
| --- | --- |
| CN(CCF)c1ccc(/C=C/C(=O)c2ccc(N)cc2O)cc1 | 82.8% |
| C=C1CCC2C3(C)COC(c4c(F)cccc4F)OC3CCC2(C)C1CC(O)C1=CCOC1=O (configuration not stated) | 66.1% |
| O=C(Nc1cccc(-c2cn(-c3ccc4oc(=O)ccc4c3)nn2)c1)Nc1cc(C(F)(F)F)cc(C(F)(F)F)c1 | -5.05% (active) |
| CN1CCCN(Cc2ccc(C(=O)Nc3cccc(Nc4ccc5cc(O)ccc5n4)c3)cc2C(F)(F)F)CC1 | 60.8% |
| N#Cc1c(NC(=O)c2ccc(C(F)(F)F)cc2C(F)(F)F)sc2c1CCC(=O)C2 | -59% (active) |
| O=C(c1ccc(O)cc1)C1[C@H](c2ccccc2Br)[C@@H](c2ccccc2)NC12C(=O)Nc1ccc(Br)cc12 (some centres not stated) | 55.3% |
| COc1ccc(N2N=C(c3ccc4c(c3)OCCO4)CC2c2cccc(NC(=O)CCCNS(=O)(=O)c3ccc(F)cc3)c2)cc1 (configuration not stated) | 68.1% |
| C=C1CCC2C3(C)COC(c4ccccc4F)OC3CCC2(C)C1C/C=C1/C(=O)OCC1O (configuration not stated) | -68.5% (active) |
| O=C(Nc1nc2ccc([N+](=O)[O-])cc2s1)Nc1ccccc1I | -12.7% (active) |
| COc1ccc(-c2ccc(/C=N/NC(=O)c3[nH]c4ccc(Br)cc4c3-c3ccccc3)s2)cc1 | 74.2% |
| Brc1ccc(/C=N/Nc2ncnc3sc4c(c23)CCN(Cc2ccccc2)C4)cc1 | 66.7% |
| CC(=O)Nc1ccc(-n2cnc3cc(-c4ccc(O)cc4)ccc32)cc1C | 43.4% |
| O=C(c1ccc(O)cc1)C1[C@H](c2ccc(Br)cc2)[C@@H](c2ccccc2)NC12C(=O)Nc1ccccc12 (some centres not stated) | -16.4% (active) |
| Nc1nnc(-c2c[nH]c3ccc(F)cc23)c(-c2c[nH]c3ncccc23)n1 | 82.8% |
| CN1CCN(c2ccc(C(=O)/C=C/c3ccc(C#N)cc3)cc2)CC1 | 63.9% |
| Cc1ccc(CSc2nc(-c3ccc(F)cc3)c(C#N)c(=O)[nH]2)cc1 | 95.1% |
| CCCCCCCCCCCCCCCCCCCC(=O)NCCc1c[nH]c2ccc(OC(=O)NOCCOCCOCCOCCOCCOCCOCCOCCOCCOCCOCCOCCOCCOCCOCCOCCOCCOCCOCCOCCOCCOCCOC)cc12 | 12% |
| Cc1ccc(/C(N)=N/c2sc(-c3ccccc3)nc2-c2ccccc2)cc1 | 82.7% |
